Reference: the supplement of paper PMC11732987, “Enantioselective OTUD7B fragment discovery through chemoproteomics screening and high-throughput optimisation” (Communications Chemistry, 2025)

Tests used:
Assay in all cases: log2 ratio of Biotin-Ahx-Ub-VS probe labelling (fragment/DMSO); higher = less target engagement (more negative = stronger competition), active = hit call of the paper (q ≤ 0.05, log2 ratio ≤ -1)
Conditions in all cases: compound concentration: 200 uM; treatment time: 3 h
[1] = target: T1, USP42 (UniProt Q9H9J4)
T1 sequence (whole entry): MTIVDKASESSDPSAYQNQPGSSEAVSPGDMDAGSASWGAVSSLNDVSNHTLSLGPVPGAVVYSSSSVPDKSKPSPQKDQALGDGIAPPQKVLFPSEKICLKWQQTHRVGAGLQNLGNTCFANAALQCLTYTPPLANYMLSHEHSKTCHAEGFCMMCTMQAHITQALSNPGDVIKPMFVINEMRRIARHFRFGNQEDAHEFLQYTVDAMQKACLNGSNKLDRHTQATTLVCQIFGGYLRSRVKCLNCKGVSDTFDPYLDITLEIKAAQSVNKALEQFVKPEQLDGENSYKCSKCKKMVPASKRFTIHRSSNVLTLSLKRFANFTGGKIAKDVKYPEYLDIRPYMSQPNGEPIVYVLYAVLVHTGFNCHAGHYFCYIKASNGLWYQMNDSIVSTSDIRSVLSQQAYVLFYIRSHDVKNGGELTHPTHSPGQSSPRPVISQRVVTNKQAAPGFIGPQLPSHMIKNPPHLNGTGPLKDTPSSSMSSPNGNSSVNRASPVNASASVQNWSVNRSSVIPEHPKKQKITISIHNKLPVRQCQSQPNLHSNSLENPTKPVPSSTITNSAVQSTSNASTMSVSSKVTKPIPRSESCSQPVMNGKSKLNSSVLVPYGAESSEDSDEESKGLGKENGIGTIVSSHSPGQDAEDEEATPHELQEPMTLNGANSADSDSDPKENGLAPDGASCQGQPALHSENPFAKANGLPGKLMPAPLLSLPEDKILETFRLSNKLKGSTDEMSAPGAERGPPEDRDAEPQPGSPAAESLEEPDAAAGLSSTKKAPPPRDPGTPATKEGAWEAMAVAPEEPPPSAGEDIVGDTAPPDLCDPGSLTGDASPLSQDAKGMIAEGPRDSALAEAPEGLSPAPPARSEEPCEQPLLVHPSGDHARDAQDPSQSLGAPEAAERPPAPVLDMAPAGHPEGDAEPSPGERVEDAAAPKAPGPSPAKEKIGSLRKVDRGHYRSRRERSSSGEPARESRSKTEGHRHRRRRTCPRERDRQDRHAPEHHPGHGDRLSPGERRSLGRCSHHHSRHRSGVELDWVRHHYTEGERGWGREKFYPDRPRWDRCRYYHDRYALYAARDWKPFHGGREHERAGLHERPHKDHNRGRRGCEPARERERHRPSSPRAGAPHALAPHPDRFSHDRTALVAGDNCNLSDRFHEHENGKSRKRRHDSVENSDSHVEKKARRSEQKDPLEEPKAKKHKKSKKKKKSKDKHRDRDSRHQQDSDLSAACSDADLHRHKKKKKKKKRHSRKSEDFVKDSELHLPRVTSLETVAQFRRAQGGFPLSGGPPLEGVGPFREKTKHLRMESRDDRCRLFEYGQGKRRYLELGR
Outline: (§1)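 HEK293T lysate, 495 µg per sample in Tris/CHAPS/IGEPAL buffer with protease inhibitors, was treated in triplicate with fragment at 200 µM or vehicle for 3 h and then with Biotin-Ahx-Ub-VS at 0.5 µM final for 1 h. Labelled DUBs were NeutrAvidin-enriched, digested with LysC and trypsin, and run by diaPASEF LC-MS/MS. Spectronaut label-free quantities were global-median-normalised, and values are average log2 fragment/vehicle ratios by unpaired t-test on proteins with ≥2 unique peptides.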

[2] = target: USP46 (UniProt P62068)
Outline: as §1

[3] = target: T2, USP47 (UniProt Q96K76)
T2 sequence (whole entry): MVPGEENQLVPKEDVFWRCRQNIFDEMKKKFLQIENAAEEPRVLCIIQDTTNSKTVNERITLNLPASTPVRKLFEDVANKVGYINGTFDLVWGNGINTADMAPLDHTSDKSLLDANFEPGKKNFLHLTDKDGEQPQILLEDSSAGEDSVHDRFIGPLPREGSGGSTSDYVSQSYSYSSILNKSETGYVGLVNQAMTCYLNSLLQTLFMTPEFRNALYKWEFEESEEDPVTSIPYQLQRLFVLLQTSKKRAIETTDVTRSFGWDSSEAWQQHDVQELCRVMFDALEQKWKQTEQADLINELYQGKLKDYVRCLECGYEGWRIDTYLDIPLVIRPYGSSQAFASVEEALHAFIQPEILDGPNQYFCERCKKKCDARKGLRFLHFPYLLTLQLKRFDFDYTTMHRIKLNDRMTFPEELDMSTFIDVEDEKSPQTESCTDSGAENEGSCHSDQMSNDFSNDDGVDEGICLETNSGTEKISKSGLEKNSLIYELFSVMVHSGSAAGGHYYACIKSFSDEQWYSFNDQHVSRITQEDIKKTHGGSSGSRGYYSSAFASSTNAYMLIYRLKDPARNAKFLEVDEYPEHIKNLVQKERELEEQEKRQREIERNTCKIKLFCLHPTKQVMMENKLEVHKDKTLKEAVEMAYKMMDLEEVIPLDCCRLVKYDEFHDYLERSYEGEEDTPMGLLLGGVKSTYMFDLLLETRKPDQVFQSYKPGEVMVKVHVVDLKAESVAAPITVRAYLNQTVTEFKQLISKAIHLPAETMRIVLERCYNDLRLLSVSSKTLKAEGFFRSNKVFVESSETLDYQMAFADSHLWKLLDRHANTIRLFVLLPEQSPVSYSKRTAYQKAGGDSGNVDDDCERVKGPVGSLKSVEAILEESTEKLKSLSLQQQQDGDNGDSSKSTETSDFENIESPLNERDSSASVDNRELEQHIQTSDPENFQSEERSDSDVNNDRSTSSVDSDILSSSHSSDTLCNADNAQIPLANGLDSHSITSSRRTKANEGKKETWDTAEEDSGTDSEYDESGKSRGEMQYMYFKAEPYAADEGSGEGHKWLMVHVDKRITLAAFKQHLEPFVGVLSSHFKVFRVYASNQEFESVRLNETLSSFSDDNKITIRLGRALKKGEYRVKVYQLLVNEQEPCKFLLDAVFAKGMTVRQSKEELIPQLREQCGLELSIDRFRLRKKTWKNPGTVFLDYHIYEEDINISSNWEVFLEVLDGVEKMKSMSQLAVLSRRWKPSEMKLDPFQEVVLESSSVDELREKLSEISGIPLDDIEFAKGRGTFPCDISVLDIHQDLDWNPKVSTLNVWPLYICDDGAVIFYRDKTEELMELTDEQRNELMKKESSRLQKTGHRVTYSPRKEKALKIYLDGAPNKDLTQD
Outline: as §1

[4] = target: T3, USP48 (UniProt Q86UV5)
T3 sequence (whole entry): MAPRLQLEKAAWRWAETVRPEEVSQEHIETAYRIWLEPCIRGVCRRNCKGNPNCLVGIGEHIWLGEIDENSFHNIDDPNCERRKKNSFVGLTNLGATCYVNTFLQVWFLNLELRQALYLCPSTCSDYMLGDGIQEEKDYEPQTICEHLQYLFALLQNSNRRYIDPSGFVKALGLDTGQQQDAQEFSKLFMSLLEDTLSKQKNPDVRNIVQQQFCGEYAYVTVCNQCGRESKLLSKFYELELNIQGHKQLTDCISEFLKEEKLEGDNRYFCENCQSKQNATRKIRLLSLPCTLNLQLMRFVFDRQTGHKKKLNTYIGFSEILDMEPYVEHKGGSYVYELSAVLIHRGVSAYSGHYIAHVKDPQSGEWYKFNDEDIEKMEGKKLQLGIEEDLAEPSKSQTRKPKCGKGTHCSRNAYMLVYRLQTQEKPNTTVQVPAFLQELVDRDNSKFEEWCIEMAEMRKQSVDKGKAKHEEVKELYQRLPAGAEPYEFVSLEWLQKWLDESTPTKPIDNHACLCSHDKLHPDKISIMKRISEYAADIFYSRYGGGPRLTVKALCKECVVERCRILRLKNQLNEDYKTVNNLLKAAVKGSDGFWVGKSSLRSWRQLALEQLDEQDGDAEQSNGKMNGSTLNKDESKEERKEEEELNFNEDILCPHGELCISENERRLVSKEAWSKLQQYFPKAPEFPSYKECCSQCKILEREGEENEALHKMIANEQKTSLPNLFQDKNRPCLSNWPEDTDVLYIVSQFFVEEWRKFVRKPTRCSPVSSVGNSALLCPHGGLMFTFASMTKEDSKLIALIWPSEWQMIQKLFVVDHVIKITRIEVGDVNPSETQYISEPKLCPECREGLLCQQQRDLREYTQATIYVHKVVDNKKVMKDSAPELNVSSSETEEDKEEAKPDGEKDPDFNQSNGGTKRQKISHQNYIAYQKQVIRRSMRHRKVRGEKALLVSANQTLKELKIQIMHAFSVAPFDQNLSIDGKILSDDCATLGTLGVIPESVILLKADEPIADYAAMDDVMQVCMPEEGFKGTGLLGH
Outline: as §1

[5] = target: T4, USP5 (UniProt P45974)
T4 sequence (whole entry): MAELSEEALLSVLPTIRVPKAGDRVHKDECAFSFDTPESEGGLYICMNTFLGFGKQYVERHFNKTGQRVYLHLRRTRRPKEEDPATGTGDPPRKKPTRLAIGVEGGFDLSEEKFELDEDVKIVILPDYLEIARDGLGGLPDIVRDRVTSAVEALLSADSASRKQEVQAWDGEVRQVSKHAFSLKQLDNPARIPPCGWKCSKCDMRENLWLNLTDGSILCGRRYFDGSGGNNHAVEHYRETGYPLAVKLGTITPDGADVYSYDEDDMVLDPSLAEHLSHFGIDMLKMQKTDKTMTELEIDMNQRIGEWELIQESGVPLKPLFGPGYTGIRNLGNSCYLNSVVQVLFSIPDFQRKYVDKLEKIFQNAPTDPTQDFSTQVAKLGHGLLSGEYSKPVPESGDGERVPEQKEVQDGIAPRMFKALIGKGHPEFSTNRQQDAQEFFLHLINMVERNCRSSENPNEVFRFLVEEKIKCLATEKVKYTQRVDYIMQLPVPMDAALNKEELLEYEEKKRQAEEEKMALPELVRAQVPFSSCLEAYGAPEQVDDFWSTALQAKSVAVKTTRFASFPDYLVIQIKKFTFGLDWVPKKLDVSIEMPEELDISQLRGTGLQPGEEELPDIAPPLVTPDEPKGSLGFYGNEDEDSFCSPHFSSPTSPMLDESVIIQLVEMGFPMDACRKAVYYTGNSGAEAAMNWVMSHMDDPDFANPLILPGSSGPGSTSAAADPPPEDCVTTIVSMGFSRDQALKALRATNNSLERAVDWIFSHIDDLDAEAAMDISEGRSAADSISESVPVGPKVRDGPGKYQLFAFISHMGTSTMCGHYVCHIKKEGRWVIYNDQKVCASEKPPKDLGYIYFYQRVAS
Outline: as §1

[6] = target: USP54 (UniProt Q70EL1)
Outline: as §1

[7] = target: USP7 (UniProt Q93009)
Outline: as §1

[8] = target: T5, USP8 (UniProt P40818)
T5 sequence (whole entry): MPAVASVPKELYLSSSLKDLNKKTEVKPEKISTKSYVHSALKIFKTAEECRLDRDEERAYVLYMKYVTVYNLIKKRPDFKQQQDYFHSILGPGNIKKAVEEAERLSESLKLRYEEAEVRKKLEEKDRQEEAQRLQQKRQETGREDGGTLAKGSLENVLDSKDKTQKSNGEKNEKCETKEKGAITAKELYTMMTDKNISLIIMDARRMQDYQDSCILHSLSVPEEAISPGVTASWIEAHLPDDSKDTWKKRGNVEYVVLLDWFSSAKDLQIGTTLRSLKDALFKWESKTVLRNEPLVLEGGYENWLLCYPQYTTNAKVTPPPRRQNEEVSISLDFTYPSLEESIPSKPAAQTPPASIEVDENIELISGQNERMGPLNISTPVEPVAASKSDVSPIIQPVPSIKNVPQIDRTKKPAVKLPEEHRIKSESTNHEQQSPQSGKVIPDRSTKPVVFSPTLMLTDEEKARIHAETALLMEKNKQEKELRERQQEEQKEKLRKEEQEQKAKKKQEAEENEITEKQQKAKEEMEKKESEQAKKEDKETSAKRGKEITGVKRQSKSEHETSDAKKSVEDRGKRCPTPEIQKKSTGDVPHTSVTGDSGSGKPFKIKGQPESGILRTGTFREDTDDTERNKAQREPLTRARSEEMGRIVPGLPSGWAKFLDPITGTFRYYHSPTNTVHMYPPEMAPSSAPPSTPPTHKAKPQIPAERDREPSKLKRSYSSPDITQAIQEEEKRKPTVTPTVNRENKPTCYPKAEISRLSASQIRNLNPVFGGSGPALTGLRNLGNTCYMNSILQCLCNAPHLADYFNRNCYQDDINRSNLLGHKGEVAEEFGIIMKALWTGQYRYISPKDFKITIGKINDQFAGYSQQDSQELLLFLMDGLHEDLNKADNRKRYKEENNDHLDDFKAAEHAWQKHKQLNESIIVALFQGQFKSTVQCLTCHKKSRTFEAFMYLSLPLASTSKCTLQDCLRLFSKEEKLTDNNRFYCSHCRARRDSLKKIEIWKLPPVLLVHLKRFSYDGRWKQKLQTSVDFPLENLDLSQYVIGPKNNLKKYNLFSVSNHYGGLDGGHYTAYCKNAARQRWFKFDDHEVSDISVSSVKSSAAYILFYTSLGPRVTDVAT
Outline: as §1

[9] = target: USP9X (UniProt Q93008)
Outline: as §1

[10] = target: UniProt O00487
Outline: as §1

Measured: log2 ratio of Biotin-Ahx-Ub-VS probe labelling

Sequence of USP46 (P62068 whole entry): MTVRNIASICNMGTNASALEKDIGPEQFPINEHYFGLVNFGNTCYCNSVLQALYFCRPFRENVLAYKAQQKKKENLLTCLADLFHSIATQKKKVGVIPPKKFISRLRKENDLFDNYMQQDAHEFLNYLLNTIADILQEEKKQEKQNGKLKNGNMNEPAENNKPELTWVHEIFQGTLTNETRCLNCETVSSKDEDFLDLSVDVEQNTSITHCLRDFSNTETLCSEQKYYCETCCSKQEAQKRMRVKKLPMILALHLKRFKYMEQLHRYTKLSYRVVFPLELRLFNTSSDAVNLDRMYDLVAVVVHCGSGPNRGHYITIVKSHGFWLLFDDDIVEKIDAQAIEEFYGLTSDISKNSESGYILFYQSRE
Sequence of USP9X (Q93008 whole entry): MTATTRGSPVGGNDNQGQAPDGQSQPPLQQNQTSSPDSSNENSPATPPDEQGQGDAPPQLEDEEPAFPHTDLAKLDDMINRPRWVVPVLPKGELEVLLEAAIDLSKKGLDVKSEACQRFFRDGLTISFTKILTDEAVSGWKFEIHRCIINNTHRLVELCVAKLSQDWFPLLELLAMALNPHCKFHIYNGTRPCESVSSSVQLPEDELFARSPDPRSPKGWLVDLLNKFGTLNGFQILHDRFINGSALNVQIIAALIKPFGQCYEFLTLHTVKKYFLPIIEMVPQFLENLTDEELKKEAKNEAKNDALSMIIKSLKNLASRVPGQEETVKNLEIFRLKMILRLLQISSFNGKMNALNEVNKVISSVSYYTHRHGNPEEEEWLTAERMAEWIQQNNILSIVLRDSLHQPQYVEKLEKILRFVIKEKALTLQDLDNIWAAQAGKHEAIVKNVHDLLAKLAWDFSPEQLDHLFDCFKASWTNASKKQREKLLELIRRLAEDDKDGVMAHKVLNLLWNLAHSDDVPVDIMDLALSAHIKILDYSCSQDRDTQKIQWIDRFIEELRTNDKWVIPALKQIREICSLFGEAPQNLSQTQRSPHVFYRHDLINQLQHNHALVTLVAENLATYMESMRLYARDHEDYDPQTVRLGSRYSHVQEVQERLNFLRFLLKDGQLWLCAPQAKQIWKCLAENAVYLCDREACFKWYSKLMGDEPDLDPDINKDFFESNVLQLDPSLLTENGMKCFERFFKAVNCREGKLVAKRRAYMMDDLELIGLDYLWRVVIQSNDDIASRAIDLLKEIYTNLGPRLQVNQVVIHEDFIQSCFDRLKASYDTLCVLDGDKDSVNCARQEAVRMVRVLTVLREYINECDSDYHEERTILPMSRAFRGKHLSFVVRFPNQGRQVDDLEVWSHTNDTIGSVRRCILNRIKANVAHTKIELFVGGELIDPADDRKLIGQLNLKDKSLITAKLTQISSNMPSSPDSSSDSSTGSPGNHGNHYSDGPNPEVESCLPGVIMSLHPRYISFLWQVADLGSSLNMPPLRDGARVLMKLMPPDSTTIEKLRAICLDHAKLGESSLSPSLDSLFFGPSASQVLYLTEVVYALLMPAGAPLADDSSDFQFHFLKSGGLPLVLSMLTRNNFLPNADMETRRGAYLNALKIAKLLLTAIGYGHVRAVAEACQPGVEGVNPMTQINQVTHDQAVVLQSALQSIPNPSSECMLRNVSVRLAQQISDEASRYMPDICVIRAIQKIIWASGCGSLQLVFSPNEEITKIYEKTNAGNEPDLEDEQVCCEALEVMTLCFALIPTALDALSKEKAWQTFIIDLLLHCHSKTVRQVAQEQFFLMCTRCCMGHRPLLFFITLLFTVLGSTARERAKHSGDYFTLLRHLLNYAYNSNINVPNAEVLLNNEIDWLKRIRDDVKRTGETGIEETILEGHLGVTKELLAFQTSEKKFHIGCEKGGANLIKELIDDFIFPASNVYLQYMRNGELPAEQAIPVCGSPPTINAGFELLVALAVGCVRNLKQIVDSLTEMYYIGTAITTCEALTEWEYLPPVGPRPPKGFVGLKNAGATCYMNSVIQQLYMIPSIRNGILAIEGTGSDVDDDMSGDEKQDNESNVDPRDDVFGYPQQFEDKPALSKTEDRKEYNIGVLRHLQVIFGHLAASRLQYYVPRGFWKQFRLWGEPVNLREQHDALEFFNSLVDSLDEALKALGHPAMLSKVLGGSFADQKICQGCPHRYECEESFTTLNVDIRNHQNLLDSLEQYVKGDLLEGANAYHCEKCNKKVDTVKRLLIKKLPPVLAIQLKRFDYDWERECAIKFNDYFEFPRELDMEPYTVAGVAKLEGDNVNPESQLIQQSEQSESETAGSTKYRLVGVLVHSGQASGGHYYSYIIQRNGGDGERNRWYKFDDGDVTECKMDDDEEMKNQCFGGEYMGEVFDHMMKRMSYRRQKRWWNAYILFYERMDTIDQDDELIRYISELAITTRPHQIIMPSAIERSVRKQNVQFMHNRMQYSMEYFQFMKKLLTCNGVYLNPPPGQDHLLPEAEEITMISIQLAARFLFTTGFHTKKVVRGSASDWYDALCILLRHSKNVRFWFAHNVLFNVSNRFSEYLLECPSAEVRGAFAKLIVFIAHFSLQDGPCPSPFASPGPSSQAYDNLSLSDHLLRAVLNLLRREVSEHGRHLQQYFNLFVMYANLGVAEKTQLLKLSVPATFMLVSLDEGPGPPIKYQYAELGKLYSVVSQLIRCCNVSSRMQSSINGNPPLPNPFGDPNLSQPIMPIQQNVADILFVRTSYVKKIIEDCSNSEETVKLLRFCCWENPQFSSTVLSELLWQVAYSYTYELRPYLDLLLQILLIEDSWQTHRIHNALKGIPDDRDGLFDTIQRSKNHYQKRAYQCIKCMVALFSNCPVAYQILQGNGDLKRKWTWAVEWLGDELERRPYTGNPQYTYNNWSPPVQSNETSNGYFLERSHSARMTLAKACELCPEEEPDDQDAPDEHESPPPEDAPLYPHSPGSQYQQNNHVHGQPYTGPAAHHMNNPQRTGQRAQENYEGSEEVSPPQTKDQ
Sequence of USP54 (Q70EL1 whole entry): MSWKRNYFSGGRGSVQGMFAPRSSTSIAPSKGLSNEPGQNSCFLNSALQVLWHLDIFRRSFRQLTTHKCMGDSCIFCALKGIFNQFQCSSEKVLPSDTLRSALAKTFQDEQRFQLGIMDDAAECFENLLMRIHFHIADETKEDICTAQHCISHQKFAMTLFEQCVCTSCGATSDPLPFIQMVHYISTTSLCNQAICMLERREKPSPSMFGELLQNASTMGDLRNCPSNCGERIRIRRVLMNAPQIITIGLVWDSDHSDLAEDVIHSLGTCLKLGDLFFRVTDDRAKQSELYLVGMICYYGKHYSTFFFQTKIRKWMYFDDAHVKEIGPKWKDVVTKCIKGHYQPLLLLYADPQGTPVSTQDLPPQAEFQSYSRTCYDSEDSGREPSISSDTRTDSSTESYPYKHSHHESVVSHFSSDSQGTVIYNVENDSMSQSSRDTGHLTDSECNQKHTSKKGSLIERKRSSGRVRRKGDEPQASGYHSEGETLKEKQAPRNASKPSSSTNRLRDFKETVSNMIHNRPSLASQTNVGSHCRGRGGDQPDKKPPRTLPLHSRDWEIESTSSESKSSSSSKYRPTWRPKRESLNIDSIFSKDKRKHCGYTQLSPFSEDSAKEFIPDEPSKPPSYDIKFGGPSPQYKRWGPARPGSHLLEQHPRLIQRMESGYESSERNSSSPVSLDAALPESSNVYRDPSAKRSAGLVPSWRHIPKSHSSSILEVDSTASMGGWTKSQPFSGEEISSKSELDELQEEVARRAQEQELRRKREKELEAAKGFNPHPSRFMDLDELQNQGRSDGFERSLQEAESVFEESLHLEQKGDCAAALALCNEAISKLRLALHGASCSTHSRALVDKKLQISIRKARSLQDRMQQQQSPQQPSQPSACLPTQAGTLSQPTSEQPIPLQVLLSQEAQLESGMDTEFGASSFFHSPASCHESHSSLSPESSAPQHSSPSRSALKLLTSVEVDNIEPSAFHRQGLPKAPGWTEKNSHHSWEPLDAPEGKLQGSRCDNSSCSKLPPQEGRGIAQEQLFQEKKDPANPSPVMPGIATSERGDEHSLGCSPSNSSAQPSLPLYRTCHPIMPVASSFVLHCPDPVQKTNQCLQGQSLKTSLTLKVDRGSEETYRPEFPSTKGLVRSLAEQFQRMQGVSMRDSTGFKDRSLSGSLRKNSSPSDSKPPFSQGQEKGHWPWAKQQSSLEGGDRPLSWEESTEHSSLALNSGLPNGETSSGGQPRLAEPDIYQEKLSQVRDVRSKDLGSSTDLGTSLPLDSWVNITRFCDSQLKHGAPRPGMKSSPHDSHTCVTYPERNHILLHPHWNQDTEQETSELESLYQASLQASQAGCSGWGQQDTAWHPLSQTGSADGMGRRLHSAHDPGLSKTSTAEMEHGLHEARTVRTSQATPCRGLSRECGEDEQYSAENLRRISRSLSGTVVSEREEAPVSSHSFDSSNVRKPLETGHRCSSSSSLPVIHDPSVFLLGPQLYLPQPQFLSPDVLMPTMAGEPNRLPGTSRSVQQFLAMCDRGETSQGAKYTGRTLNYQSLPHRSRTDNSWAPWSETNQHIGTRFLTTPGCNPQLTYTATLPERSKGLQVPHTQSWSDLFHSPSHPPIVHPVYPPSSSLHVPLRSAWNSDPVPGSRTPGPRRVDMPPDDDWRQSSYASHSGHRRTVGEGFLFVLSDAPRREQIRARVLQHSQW
Sequence of UniProt O00487 (O00487 whole entry): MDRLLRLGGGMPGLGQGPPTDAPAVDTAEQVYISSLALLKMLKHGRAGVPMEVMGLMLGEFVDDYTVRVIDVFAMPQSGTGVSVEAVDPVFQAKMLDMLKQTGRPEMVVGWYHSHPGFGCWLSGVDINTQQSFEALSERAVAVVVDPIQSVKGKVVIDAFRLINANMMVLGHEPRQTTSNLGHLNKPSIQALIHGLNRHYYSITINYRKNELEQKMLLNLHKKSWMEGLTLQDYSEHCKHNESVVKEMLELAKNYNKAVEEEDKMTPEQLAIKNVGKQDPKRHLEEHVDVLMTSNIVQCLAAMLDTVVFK

Cc1cccnc1NC(=O)C1CCN(C(=O)CCl)CC1.Cl
inactive: [1] -0.427 | [2] -0.0664 | [3] -0.337 | [4] -0.172 | [5] -0.0361 | [6] 0.628 | [7] -0.121 | [8] -0.221 | [9] -0.327 | [10] 0.014

COc1ccccc1C(C)NC(=O)CCl (stereo not given)
inactive: [1] -0.0523 | [2] -0.0541 | [3] -0.334 | [4] -0.321 | [5] -0.208 | [6] 0.256 | [7] -0.235 | [8] -0.576 | [9] -0.174 | [10] 0.0235

O=C(CCl)N1CCC(c2noc3cc(F)ccc23)CC1
active: [7] -1.81
inactive: [1] 0.542 | [2] -0.343 | [3] -0.18 | [4] -0.806 | [5] 0.182 | [6] 0.351 | [8] -0.0714 | [9] -0.201 | [10] -0.0622

Cl.O=C(CCl)NC1(c2ncccn2)CCC1
inactive: [1] 0.259 | [2] 0.267 | [3] -0.186 | [4] -0.0959 | [5] -0.174 | [6] -0.292 | [7] -0.0088 | [8] -0.47 | [9] 0.117 | [10] 0.0465
